# A number with no mark means an inactive call. Inconclusive results are not listed. A call without a number means that no potency is given here. The source made the active and inactive calls. Unless noted, the call rests on the fitted dose curve; in most records, active means well fitted curve in the direction sought with a large enough effect; inconclusive means small, poorly fitted or top-dose-only effect, or another doubt; inactive means no such curve, though single readings can be large; an effect the other way counts as inactive or inconclusive.
# Columns and labels:
# [1] = molecular target: T1, Hexokinase-4 (Homo sapiens) + Glucokinase regulatory protein (Homo sapiens) (UniProt P35557+Q14397); test: qHTS assay for inhibitors of recombinant human GCK-GKRP interaction: ADP-Glo assay (AID 743206)
# T1 sequence (P35557 whole entry, looked up): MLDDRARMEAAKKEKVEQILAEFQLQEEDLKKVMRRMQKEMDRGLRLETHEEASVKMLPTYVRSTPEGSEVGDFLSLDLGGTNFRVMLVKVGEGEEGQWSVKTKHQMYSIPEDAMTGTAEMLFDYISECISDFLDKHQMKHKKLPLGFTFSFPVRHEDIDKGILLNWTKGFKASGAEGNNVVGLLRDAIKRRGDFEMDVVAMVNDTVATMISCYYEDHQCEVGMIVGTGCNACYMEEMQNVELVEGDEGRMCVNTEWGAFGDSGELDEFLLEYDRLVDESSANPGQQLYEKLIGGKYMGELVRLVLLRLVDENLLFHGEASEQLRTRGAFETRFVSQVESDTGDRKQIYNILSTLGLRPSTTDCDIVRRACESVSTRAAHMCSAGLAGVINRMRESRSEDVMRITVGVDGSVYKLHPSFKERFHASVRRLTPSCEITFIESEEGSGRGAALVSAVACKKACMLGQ
# T1 sequence (Q14397 whole entry, looked up): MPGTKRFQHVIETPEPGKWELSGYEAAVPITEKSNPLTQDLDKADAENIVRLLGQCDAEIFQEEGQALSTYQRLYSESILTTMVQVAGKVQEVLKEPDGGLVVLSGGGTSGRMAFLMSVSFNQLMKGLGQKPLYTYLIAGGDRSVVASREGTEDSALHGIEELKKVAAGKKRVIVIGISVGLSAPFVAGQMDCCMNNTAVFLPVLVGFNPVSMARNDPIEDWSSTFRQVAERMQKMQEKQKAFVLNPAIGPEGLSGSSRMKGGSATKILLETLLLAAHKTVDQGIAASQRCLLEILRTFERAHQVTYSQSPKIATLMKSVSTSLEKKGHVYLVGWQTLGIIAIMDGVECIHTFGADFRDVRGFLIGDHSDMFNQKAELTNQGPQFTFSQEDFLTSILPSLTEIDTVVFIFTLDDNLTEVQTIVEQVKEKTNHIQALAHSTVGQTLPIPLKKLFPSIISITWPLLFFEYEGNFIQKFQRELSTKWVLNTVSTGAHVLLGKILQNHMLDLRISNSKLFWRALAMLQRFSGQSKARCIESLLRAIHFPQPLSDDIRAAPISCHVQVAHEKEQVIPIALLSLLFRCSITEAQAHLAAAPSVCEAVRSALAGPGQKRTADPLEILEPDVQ
# Method in brief: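 GST-GCK and FLAG-GKRP (15 nM each in the dispensed mix, with 2 uM S6P) react with 0.4 mM ATP and 5 mM glucose (final) in Hepes pH 7.6 for 60 min at room temperature. ADP is measured by ADP-Glo luminescence.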
# [2] = molecular target: T1, Hexokinase-4 (Homo sapiens) + Glucokinase regulatory protein (Homo sapiens); test: qHTS assay for inhibitors of recombinant human GCK-GKRP interaction: HTRF assay (AID 743207)
# Method in brief: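 Titration screening format: recombinant GST-GCK and FLAG-GKRP at 5 nM, S6P at 2 uM, labelled anti-tag antibodies, 60 min at RT, dual-wavelength HTRF readout.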
# [3] = qHTS Assay for Identifying Gametocytocidal Compounds (AID 743244); further: potency means the concentration at half of the fitted maximal effect; conditions: P. falciparum 3D7 stage III-V gametocytes, alamarBlue, 72 h; max response: hits give low values
# Method in brief: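 P. falciparum 3D7 stage III–V gametocytes (20,000 cells/well) were exposed to compounds for 72 h at 37 °C, 5% CO2. AlamarBlue was then added for 24 h; decreased resorufin fluorescence (Ex 525/Em 598 nm) indicated loss of viability.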
# [4] = Natriuretic polypeptide receptor (hNpr1) antagonism - Pilot counterscreen GloSensor control cell line (AID 1347045; calls by dose curve; further: potency means the concentration at half of the fitted maximal effect)
# Method in brief: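 Luminescence was read before and 20 min after adding 50 uM SNP, which stimulates soluble guanylyl cyclase. The HEK293 cells expressing the GloSensor cGMP sensor had been preloaded with 2% reagent for 2 h and treated with compound.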
# [5] = molecular target: T2, Tyrosine-protein phosphatase non-receptor type substrate 1 (Homo sapiens) + Leukocyte surface antigen CD47 (Homo sapiens) (UniProt P78324+Q08722); test: CD47-SIRPalpha protein protein interaction - LANCE assay qHTS validation (AID 1347057; active means well fitted curve in the direction sought with a large enough effect in the signal ratio, with a control signal flat, not every such curve was filed as active; the % refers to the signal ratio; further: series mostly up to about 38 µM)
# T2 sequence (P78324 whole entry, looked up): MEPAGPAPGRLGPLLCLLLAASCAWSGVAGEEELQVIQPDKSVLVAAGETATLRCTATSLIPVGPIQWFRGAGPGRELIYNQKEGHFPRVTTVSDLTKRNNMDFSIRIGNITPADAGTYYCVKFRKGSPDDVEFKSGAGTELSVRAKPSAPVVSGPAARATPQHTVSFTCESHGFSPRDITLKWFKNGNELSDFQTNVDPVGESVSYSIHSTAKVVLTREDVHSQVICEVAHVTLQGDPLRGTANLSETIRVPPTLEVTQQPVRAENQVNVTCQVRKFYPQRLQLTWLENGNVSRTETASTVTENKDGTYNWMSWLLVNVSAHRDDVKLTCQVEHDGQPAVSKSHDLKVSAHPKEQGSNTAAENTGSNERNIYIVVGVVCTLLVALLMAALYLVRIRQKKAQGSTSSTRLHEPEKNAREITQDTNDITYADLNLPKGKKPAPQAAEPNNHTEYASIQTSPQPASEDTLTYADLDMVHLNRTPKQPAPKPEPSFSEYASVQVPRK
# T2 sequence (Q08722 whole entry, looked up): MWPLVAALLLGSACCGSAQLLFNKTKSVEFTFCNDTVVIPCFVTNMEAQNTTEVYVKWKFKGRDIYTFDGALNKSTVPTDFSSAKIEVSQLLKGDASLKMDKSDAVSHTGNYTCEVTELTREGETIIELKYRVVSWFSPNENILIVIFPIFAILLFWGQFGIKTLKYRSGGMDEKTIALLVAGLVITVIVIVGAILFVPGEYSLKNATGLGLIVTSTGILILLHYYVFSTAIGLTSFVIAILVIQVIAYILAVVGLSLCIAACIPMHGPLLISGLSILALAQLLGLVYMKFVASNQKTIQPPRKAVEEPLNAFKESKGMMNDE
# Method in brief: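 First, His-tagged CD47 and Eu-labelled anti-His antibody met the compound for 30 min; next, site-specifically biotinylated SIRPalpha was added for 30 min; finally streptavidin-APC was added before reading the TR-FRET ratio.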
# [6] = molecular target: T2, Tyrosine-protein phosphatase non-receptor type substrate 1 (Homo sapiens) + Leukocyte surface antigen CD47 (Homo sapiens); test: CD47-SIRPalpha protein protein interaction - HTRF assay qHTS validation (AID 1347058; active means well fitted curve in the direction sought with a large enough effect in the signal ratio, not every such curve was filed as active; the % refers to the signal ratio;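 further: recombinant soluble extracellular CD47 with His tag and biotinylated SIRPalpha domains; series mostly up to about 38 µM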)
# Method in brief: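 TR-FRET read (Ch1/Ch2 ratio) of soluble extracellular CD47 and Avi-biotinylated SIRPalpha domains in PBS pH 7.4 with 0.05% IGEPAL; 7-point compound titration. Sequential 30 min room-temperature steps; non-biotinylated SIRPalpha as control inhibitor.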
# [7] = molecular target: T2, Tyrosine-protein phosphatase non-receptor type substrate 1 (Homo sapiens) + Leukocyte surface antigen CD47 (Homo sapiens); test: CD47-SIRPalpha protein protein interaction - Alpha assay qHTS validation (AID 1347059);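 further: bead proximity luminescence from CD47 binding SIRPalpha after compound preincubation with SIRPalpha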
# Method in brief: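 Binding is measured by AlphaScreen proximity: Ni-NTA acceptor beads capture His-CD47, streptavidin donor beads capture biotin-SIRPalpha. Each of three additions (SIRPalpha with compound, CD47, beads) incubates 30 min at room temperature protected from light.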
# [8] = molecular target: Parathyroid hormone/parathyroid hormone-related peptide receptor (Homo sapiens) (UniProt Q03431); test: qHTS for PTHR1 Agonists: Optimization Screen against the NCGC LOPAC library (AID 1347079);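 further: GloSensor cAMP luminescence in HEK-293 GP2 cells expressing human PTHR1 with IBMX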
# Chain of Parathyroid hormone/parathyroid hormone-related peptide receptor (Homo sapiens) (Q03431 whole entry, looked up): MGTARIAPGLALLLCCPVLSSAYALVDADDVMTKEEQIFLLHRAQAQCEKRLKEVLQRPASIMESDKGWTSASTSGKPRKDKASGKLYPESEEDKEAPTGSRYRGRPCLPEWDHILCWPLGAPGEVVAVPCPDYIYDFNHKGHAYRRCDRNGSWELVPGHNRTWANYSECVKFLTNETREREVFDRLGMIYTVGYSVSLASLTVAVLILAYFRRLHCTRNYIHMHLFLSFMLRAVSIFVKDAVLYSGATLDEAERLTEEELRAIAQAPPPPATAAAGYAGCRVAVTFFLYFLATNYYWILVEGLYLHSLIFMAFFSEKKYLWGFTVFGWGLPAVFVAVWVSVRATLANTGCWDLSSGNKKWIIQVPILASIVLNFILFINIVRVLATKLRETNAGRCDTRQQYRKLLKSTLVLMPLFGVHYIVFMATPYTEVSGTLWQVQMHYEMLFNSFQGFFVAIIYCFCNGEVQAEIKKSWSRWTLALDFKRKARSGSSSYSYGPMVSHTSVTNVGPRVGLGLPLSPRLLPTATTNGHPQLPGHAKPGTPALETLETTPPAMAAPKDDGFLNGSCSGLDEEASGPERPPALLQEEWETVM
# Method in brief: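 Agonist readout: GloSensor cAMP luminescence, read after 15 min at room temperature. HEK-293-derived GP2 line carries PTHR1; compounds tested as a titration for 1 hr at 37C in presence of IBMX. M-PTH (1-15) served as control.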
# [9] = molecular target: Lysine-specific demethylase 5B (Homo sapiens) (UniProt Q9UGL1); test: Optimization screen for KDM5B Histone Demethylases FDH coupled qHTS against the LOPAC library (AID 1347166)
# Chain of Lysine-specific demethylase 5B (Homo sapiens) (Q9UGL1 whole entry, looked up): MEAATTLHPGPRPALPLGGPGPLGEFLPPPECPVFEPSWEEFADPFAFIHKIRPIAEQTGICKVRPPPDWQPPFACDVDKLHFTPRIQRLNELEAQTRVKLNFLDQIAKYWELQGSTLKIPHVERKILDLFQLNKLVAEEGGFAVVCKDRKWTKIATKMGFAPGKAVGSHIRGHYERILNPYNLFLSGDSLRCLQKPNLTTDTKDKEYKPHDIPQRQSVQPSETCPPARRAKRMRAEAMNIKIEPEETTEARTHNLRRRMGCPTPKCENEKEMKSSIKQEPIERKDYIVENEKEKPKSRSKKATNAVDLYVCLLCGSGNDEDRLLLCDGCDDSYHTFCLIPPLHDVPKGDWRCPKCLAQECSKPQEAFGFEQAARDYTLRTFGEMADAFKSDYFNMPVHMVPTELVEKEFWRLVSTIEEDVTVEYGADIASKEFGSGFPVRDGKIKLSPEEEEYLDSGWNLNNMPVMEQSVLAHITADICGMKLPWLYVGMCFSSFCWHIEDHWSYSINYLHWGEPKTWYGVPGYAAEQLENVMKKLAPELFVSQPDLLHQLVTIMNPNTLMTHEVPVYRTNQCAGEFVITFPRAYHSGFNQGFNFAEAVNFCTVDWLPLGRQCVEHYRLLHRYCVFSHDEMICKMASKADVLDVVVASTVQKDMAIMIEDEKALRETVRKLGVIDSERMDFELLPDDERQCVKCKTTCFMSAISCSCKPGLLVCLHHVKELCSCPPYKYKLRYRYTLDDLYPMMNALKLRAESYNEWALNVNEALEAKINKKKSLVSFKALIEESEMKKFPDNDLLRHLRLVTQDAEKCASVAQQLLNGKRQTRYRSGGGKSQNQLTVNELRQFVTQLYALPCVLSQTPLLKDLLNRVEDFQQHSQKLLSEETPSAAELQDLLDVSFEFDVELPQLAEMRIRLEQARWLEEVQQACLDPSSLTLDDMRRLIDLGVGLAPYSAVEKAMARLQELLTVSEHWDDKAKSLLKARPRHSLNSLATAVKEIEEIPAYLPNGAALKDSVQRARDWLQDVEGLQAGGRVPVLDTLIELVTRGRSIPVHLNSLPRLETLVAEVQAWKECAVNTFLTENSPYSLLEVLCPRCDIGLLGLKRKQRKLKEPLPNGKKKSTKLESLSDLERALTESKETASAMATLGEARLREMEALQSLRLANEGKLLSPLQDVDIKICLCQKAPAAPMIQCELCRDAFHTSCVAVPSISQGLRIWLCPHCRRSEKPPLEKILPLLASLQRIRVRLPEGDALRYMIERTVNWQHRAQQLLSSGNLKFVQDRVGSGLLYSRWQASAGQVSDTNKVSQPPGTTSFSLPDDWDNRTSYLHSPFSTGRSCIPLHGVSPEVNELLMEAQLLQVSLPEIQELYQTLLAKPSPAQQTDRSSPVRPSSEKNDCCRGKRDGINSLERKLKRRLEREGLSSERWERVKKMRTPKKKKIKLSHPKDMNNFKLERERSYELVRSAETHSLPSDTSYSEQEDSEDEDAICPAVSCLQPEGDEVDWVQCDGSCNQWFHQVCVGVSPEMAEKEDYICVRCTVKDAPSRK
# Method in brief: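 KDM5BDeltaAP (200nM final) preincubated 10 min with compound, then 12.5uM H3K4Me3, 25uM a-ketoglutarate, ascorbate, Fe(II), NAD+ and FDH added; 50mM HEPES pH 7.5, 0.01% Tween-20. NADH fluorescence (340/450 nm) change over 30 min, room temperature.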
# [10] = qHTS for inhibitors of adenylyl cyclases using a fission yeast platform: a pilot screen against the NCATS LOPAC library (AID 1347410)
# Method in brief: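 Inhibition of GNAS-stimulated AC9 activity in S. pombe was inferred from derepression of a PKA-repressed fbp1-GFP reporter, measured as cytometric fluorescence after 18 h at 30C with compounds at up to 57 µM.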
# [11] = Validation qHTS assay for inhibitors of Activation Induced Cytidine Deaminase (AID): UDG Counterscreen signal (AID 1347427)
# Method in brief: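 Counterscreen read of UDG activity (2 U/mL, 4/3x) in the FRET deamination format with AID (1 uM, 4/3x), DJC20/DJC23 substrates (250 nM, 4x), 4 h at room temperature. NaOH stop, fluorescence at 560 ex/665 em.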
# [12] = molecular target: Single-stranded DNA cytosine deaminase (Homo sapiens) (UniProt Q9GZX7); test: Validation qHTS assay for inhibitors of Activation Induced Cytidine Deaminase (AID): AID signal (AID 1347429)
# Chain of Single-stranded DNA cytosine deaminase (Homo sapiens) (Q9GZX7 whole entry, looked up): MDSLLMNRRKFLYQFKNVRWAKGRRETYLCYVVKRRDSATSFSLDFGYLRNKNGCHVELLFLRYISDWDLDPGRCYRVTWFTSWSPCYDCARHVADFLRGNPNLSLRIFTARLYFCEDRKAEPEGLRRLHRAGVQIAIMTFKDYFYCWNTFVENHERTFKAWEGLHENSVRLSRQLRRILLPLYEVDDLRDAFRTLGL
# Method in brief: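 Fluorescence at 540 nm excitation and 590 nm emission reports ssDNA cytosine deamination by AID, with UDG in the same well. Compound-treated reactions ran 4 hr at room temperature with DJC20/DJC23 substrate, followed by 30 min NaOH treatment.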
# [13] = Primary qHTS for inhibitors of La Crosse Virus (LACV) - induced cell death in SH-SY5Y cells (AID 1508616);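 further: top concentration of the series differs between compounds; higher means more rescue of cells from virus-induced death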
# Method in brief: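 Protection against LACV-induced cell death is scored in SH-SY5Y cells exposed to compounds and virus (0.01 MOI) for 6 days. Data normalized to virus-infected DMSO wells and virus-free DMSO wells.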
# [14] = molecular target: Calcium and integrin-binding protein 1 (Homo sapiens) (UniProt Q99828); test: Validation qHTS for Identification of Calcium Integrin Binding protein 1 (CIB1) Competitor (AID 1508618)
# Chain of Calcium and integrin-binding protein 1 (Homo sapiens) (Q99828 whole entry, looked up): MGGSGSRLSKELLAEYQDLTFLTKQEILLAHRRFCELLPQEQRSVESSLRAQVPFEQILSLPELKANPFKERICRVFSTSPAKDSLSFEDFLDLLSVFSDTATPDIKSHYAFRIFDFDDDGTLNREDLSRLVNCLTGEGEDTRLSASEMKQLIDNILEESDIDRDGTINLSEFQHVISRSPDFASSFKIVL
# Method in brief: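 CIB1-GST (1 uM final) in 5 mM HEPES pH 7.4, 125 mM NaCl, 5 mM CaCl2, 0.01% Tween20 was preincubated 15 min at room temperature with compound (up to 114 uM), then FITC-alphaIIb peptide (100 nM) added for 15 min; fluorescence polarization read.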
# [15] = Counterscreen qHTS for small molecule stabilizers of the endoplasmic reticulum resident proteome: GLuc-NoTag assay (AID 1508627);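 further: SH-SY5Y cells given compound then 100 nM thapsigargin to empty ER calcium; series mostly up to about 76 µM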
# Method in brief: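 Luminescence of Gaussia luciferase secreted into the medium (coelenterazine, 0.07x final, unlysed cells) was the read-out. Human SH-SY5Y neuroblastoma cells constitutively secreting untagged GLuc received compound for 19 h, then 100 nM thapsigargin for 4 h.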
# [16] = Cell Viability qHTS for small molecule stabilizers of the endoplasmic reticulum resident proteome (AID 1508629); conditions: cell viability counter-screen, 100 nM thapsigargin for final 4 h;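 further: human SH-SY5Y neuroblastoma cells carrying the GLuc-SERCaMP reporter; compound exposure about 46 h in total before the viability read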
# Papain (Carica papaya) = Papain (Carica papaya) (UniProt P00784); test: Primary qHTS assay for inhibitors of the protease papain (AID 1645873);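 further: papain turnover of Z-FR-AMC read as the AMC fluorescence gain over 10 min; series mostly up to about 50 µM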
# [17] = molecular target: Metallo-beta-lactamase type 2 (Klebsiella pneumoniae) (UniProt C7C422); test: qHTS to identify inhibitors of the New Delhi Metallo-beta-lactamase (NDM): assay validation screen against the NCATS LOPAC Collection (AID 1794843);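 further: nitrocefin turnover by NDM-1 measured as 485 nm absorbance at plateau; series mostly up to about 38 µM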
# Chain of Metallo-beta-lactamase type 2 (Klebsiella pneumoniae) (C7C422 whole entry, looked up): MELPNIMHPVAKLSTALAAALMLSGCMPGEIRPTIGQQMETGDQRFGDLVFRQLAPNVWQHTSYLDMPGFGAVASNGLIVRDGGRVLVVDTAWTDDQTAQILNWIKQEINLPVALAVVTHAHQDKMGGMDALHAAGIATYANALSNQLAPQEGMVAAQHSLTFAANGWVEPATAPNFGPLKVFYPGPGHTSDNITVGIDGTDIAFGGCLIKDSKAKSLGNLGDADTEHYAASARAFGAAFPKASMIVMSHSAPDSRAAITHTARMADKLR
# Method in brief: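 NDM-1 at 2 nM final in 50 mM HEPES pH 7.0 with 1 uM ZnSO4 and 0.01% Tween20 was preincubated with library compounds in DMSO. Nitrocefin (50 uM stock) was then added, and absorbance at 485 nm was read at the kinetic plateau.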
# [18] = molecular target: Glutathione peroxidase 1 (Homo sapiens) (UniProt P07203); test: Primary qHTS Assay for Inhibitors of Recombinant Selenoprotein Glutathione Peroxidase 1 (GPX1) (AID 1845191); further: nearly all actives have a fitted effect of over 65% in size
# Method in brief: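 10 nM GPX1 + cpd, 30 min RT; start w/ 1 mM GSH, 0.5 mM cumene hydroperoxide, 0.5 mM NADPH, 100 nM GR, 0.01% BSA; buffer 50 mM Tris-HCl pH 7.5, 2 mM EDTA, 150 mM NaCl; Fl 340/450, 0 & 15 min.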
# [19] = molecular target: Phospholipid hydroperoxide glutathione peroxidase GPX4 (Homo sapiens) (UniProt P36969); test: Primary qHTS Assay for Inhibitors of Recombinant Selenoprotein Glutathione Peroxidase 4 (GPX4) (AID 1845192); conditions: outcome: dose series up to 50 µM unless noted; further: series mostly up to about 50 µM; nearly all actives have a fitted effect of over 65% in size
# Chain of Phospholipid hydroperoxide glutathione peroxidase GPX4 (Homo sapiens) (P36969 whole entry, looked up): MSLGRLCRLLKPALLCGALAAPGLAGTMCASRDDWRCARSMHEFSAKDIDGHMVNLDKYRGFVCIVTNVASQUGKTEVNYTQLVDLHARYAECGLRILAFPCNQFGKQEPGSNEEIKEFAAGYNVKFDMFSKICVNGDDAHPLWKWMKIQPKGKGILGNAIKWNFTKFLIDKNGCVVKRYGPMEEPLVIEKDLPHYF
# Method in brief: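 NADPH consumption, followed by fluorescence at 340/450 nm between 0 and 15 min, reports GPX4 activity via coupled glutathione reductase (100 nM). Enzyme 200 nM was pre-exposed to compound 30 min; 0.5 mM cumene hydroperoxide and 1 mM GSH served as substrates.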
compound,measurement,setting,value
S=C(Nc1ccccc1)Nc1nccs1,outcome,[1],inactive
same,outcome,[2],inactive
same,Potency,[3],1.58 µM (active)
same,Potency,[4],13.1 µM (active)
same,outcome,[5],inactive
same,outcome,[6],inactive
same,Potency,[7],inactive
same,outcome,[8],inactive
same,outcome,[9],inactive
same,outcome,[10],inactive
same,outcome,[11],inactive
same,Potency,[12],inactive
same,outcome,[13],inactive
same,outcome,[14],inactive
same,Potency,[15],inactive
same,max response,[16],-3.94%
same,Potency,Papain (Carica papaya),inactive
same,Potency,[17],inactive
same,Potency,[18],inactive
same,Potency,[19],inactive

# — PubChem BioAssay (NCATS)
